High-throughput results as filed in PubChem.
Compounds with a hit are over-represented: about 2.7% of the library has one in this group of screens.
gsp agonist = qHTS for Agonist of gsp, the Etiologic Mutation Responsible for Fibrous Dysplasia/McCune-Albright Syndrome: qHTS; gsp mutant cells, cAMP HTRF, 30 min; Potency, µM (titrated, usually from 76.9 µM), without a hit: top-dose activation (cAMP increase), hits mostly activators; 0.13% of 340,000 active; active means well fitted activation curve with a large enough effect; inconclusive means small, poorly fitted or top-dose-only effect, or another doubt; inactive means no such curve, though single readings can be large or run the other way; cell line not stated here;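 further: phosphodiesterase inhibitor Ro 20-1724 added with compounds to block cAMP breakdown; potency means the concentration at half of the fitted maximal effect; nearly all actives have a fitted effect of over 60% in size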
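Cells stably selected in G418 were plated at 2000/well, grown 16-24 hr, then given compounds in DMSO with the PDE inhibitor […] (300 uM solution added) for 30 min at 37C; cAMP was read by HTRF.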
pAkt inh = HTS Assay for Inhibitors of Akt Phophorylation: Primary Screen | 0.32% of 360,000 active | activity change, % for hits at 50 µM | Neuro2A IGF-stimulated pAkt S473 HTRF, 20 min; stronger effect = lower value; in the data active means activity change below about -80%; inconclusive means mostly about -51% to -80%; further: on the % scale 0 is the no-effect control and ±100 the full control effect
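Neuro2A cells in DMEM with 0.5% FBS, overnight at 37 deg C, given compound at single 50 µM final, then IGF (6 nM final) for 20 min at 37 deg C. Lysed; phospho-Akt Ser473 by HTRF after 24 h, 665/615 ratio.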
ClpP mod = qHTS Assay for Activators of ClpP; ATP-dependent Clp protease proteolytic subunit (Bacillus subtilis (strain 168)), P80244; purified B. subtilis ClpP, FRET peptide cleavage, 20 min; Potency, µM (series often up to 57.5 µM), without a hit: at the top dose activity change, negative = active; 1.9% of 340,000 active; AID 651965, 2013; active means well fitted falling curve with a large enough effect; inconclusive means small, poorly fitted or top-dose-only effect; inactive means no such curve, though single readings can be large or run the other way; further: potency means the concentration at half of the fitted maximal effect; the source files actives as falling curves though it sought activators and does not explain the sign; nearly all actives have a fitted effect of over 65% in size
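Buffer: 100 mM Tris/HCl pH8, 100 mM KCl, 0.05% low protease BSA, 2.5% glycerol, 0.01% Tween-20. ClpP 10 microg/mL final; 20 min RT; delta FRET normalized to ADEP and DMSO controls.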
RXFP1 antagonist = qHTS Assay for Antagonists of the Relaxin Receptor RXFP1 | Relaxin receptor 1 (Homo sapiens), Q9HBX9 | HEK293-RXFP1, relaxin-stimulated cAMP HTRF, 30 min; stronger effect = lower value | activity change, negative = inhibition, % at 57.5 µM | 0.59% of 350,000 active | AID 1259400, 2018;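 active means activity change of -60% or lower, but not beyond a set lower limit; inconclusive means change between -60% and -40%, or beyond the set limit; inactive means change above -40%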; further: on the % scale 0 is the no-effect control and ±100 the full control effect
Target sequence (Q9HBX9 whole entry, looked up): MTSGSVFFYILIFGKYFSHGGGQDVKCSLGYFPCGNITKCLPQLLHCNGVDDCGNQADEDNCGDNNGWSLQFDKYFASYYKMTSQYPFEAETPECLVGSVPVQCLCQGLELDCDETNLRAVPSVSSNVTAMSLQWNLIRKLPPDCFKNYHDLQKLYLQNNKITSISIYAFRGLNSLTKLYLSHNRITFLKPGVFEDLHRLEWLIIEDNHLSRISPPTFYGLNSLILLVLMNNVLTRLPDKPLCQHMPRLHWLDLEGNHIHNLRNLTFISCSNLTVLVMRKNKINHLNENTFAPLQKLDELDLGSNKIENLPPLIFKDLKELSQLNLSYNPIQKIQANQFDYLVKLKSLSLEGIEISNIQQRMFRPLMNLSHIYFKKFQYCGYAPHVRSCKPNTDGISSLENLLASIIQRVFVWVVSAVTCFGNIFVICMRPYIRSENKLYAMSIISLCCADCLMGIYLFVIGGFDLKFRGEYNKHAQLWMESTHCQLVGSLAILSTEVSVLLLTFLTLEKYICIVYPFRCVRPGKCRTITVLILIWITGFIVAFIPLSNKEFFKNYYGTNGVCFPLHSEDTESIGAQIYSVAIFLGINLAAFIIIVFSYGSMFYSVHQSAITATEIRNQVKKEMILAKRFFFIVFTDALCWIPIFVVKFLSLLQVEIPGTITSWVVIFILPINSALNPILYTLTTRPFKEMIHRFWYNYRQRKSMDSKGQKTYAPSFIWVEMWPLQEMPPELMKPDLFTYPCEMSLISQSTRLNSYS
RXFP1 agonist = qHTS Assay for Agonists of the Relaxin Receptor RXFP1 | Potency, µM (series often up to 57.5 µM), inactives show at the highest dose activation, most hits filed as activators | HEK293T-RXFP1 cAMP TR-FRET, 30 min; response scale: percent of porcine relaxin response, buffer zero | AID 2676, 2010 | Relaxin receptor 1 (Homo sapiens), Q9HBX9 | 0.3% of 370,000 active; active means well fitted activation curve with a large enough effect; inconclusive means small, poorly fitted or top-dose-only effect; further: potency means the concentration at half of the fitted maximal effect; on the % scale 0 is the no-effect control and ±100 the full control effect; nearly all actives have a fitted effect of over 60% in size
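HEK293T cells stably expressing RXFP1 were pretreated with the PDE4 inhibitor Ro 20174, exposed to compounds for 30 min at 37C, lysed, and cAMP was read by TR-FRET. Data normalized to buffer (basal) and 29 nM porcine relaxin (100%).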
gsp antag = qHTS for Antagonists of gsp, the Etiologic Mutation Responsible for Fibrous Dysplasia/McCune-Albright Syndrome: qHTS | Potency, µM (highest dose often 76.9 µM), for inactives: at the highest dose activity change, negative = inhibition, hits mostly inhibitors | gsp-mutant cells, cAMP HTRF, 30 min | 0.4% of 340,000 active | AID 624288, 2012; calls by dose curve; cell line not stated here;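 further: intracellular cAMP measured with PDE inhibitor Ro 20-1724 present during compound exposure; potency means the concentration at half of the fitted maximal effect; on the % scale 0 is the no-effect control and ±100 the full control effect; nearly all actives have a fitted effect of over 65% in size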
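Cells, 2000/well, grown 16–24 h in DMEM 10% FBS with 0.5 mg/ml G418, then compounds plus […] (300 uM addition stock), 30 min at 37C. cAMP read by HTRF (cAMP-d2 and anti-cAMP antibody-K in lysis buffer) after 30 min RT.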
Active calls of the source: *; i = inactive; ? = inconclusive; . = no result given; [ ] = remark or other dose.

SMILES	gsp agonist	pAkt inh	ClpP mod	RXFP1 antagonist	RXFP1 agonist	gsp antag
C=CCn1c(=NC(=O)c2sc3ccccc3c2Cl)sc2cc(S(N)(=O)=O)ccc21	37%[15.4 µM]	i	25µM*	-10	18%	-12%
CC(=O)Nc1ccc(S[C@@H](CCN2CC[C@H](O)CCC2=O)c2ccccc2)cc1	6%	i	-1%	.	-4%	50µM*
CCOC(=O)c1sc(-c2ccc(F)cc2)cc1NC(=O)Nc1ccccc1OC	-5%	i	18µM*	4	3%	-2%
Cc1ccc(NC(=O)C2CCN(S(=O)(=O)c3ccc(Cl)c(C(F)(F)F)c3)CC2)nc1	11%[15.4 µM]	i	.	9	-1%	6%
Cc1ccc(NC(=O)COc2ccc(/C=C3/SC(=Nc4ccccc4)N(Cc4cccnc4)C3=O)cc2)cc1	?	-106%*	1%	-4	0%	4%
COc1ccccc1NC(=O)CSC1=Nc2ccccc2C2=NC(CC(=O)NCc3ccco3)C(=O)N12 (stereo not given)	.	.	2%	-15	8%	.
O=C(NCC1CC1)C1Cc2c(-c3ccccc3Oc3ccccc3)ccnc2O1 (stereo not given)	.	i	1%	.	.	.
O=C(c1ccc(S(=O)(=O)Nc2ccccc2)cc1)N1CCCC1	24%[15.4 µM]	i	.	-1	2%	3%
COc1cc(CNCCO)cc(Br)c1OCc1ccccc1Cl	-13%	i	1%	-76*	0%	25%
COc1ccc(/C=C/c2nnc(NC(=O)COc3ccccc3)s2)cc1	-9%[15.4 µM]	i	.	-3	1%	11%
O=C1CCCC2=C1C(c1ccc(Cl)cc1)N=C(Nc1nc3ccccc3o1)N2 (stereo not given)	.	.	5%	.	.	.
COc1ccc2c(c1)[nH]c1c(=O)n(Cc3ccccn3)cnc12	4%	i	-8%	9	16%	-10%
Clc1cccc(CNc2ncnc3nc[nH]c23)c1	.	.	3%	.	.	.
Cc1ccc2[nH]c(CSc3nnc(NC(=O)c4ccccc4C)s3)cc(=O)c2c1	.	.	2%	-2	5%	.
CCOc1ccc2nc(NCCNC(=O)C3CC3)c(C)cc2c1	-25%	i	40µM*	8	0%	-2%
CCN(CC)c1nc(C#N)nc(N2CCOCC2)n1	.	.	1%	.	.	.
COc1ccc2[nH]c(=O)c(CN(CCO)C(=O)c3ccccc3F)cc2c1	-37%	i	20µM*	-14	1%	1%
Cc1cccc(C)c1Nc1c(-c2ccsc2)nc2ccc(Cl)cn12	.	.	-19%	-11	7%	.
O=C(NCc1ccccn1)c1ccc(Cn2c(=S)[nH]c3ccccc3c2=O)cc1	-135%	i	0%	-77*	2%	-2%
O=C(c1ccc(F)cc1)N1CCC(C(=O)N(Cc2ccccc2)c2ccccc2)CC1	-4%	i	-1%	10	1%	-14%
O=C1CC2(CCCC2)CC(=O)N1	.	.	.	-11	.	.
Cc1cccc(NC(=O)c2ccc3[nH]c(C)cc(=O)c3c2)c1	.	.	1%	-3	?	.
c1coc(-c2nnc3n2C2(CCCC2)Cc2ccccc2-3)c1	27%	i	?	1	0%	-6%
Fc1ccc(-c2ncc3ccccn23)cc1	-8%[15.4 µM]	i	-9%	-3	-1%	-10%
CN(Cc1ccc(Cl)cc1Cl)C(=O)CN1C(=O)NC2(CCCC2)C1=O	3%[15.4 µM]	i	25µM*	4	1%	-1%
SMILES	gsp agonist	pAkt inh	ClpP mod	RXFP1 antagonist	RXFP1 agonist	gsp antag
NC(=O)CC[C@@H]1NC(=O)[C@H](Cc2ccccc2)NC(=O)[C@H](Cc2ccc(O)cc2)NC(=O)CCSSC[C@@H](C(=O)N2CCC[C@H]2C(=O)N[C@@H](CCCN=C(N)N)C(=O)NCC(N)=O)NC(=O)[C@H](CC(N)=O)NC1=O	.	.	.	11	.	.
CN1CCN(CC(=O)Nc2nnc(-c3cccs3)s2)CC1	-2%[15.4 µM]	i	22µM*	-3	3%	9%
COc1ccc(-c2cc(C(F)(F)F)nc(N)n2)cc1	-54%[15.4 µM]	i	.	-61*	-1%	-7%
COc1ccc(-c2ccc([C@H]3[C@H]4C=CC[C@@H](C)[C@@H]4C(=O)N3Cc3ccccc3)c(F)c2)cc1	.	i	20µM*	.	1%	4%
Cc1cc(C)c(S(=O)(=O)NCC(c2cccs2)S(=O)(=O)c2ccccc2)c(C)c1 (stereo not given)	.	.	5%	-16	-1%	.
COc1ccc([C@H]2[C@H](C(=O)C(C)(C)C)N3N=Cc4ccccc4C3[C@]23N=C(c2ccccc2)OC3=O)cc1 (stereo not given in full)	23%	i	-2%	-6	-2%	-14%
CSC(=Nc1ccccc1)N=C(SCc1ccccc1)N(C)C	11%	i	-3%	-100*	.	2%
CCOCCn1c(SCCc2ccccc2)nc2c1c(=O)[nH]c(=O)n2C	-23%	i	-1%	0	0%	-2%
CC1(C)CC(=O)c2cc(C(=O)NCc3ccco3)c(=O)n(-c3ccccc3)c2C1	-8%	i	28µM*	-10	0%	-11%
COC(=O)c1ccc(NC(=O)N2CCN(c3nnc(C)c4c(C)n(-c5ccccc5)nc34)CC2)cc1	.	.	-29%	2	3%	.
N#Cc1ccc(CN2CCN(C(=O)CN3C(=O)NC4(CCCC4)C3=O)CC2)cc1	10%	i	-1%	1	1%	-3%
COC(=O)c1c(S(N)(=O)=O)c2ccccc2n1C	-30%	i	28µM*	-3	0%	4%
COc1cc2c(cc1NC(=O)COc1ccc(Br)cc1C)oc1ccccc12	.	.	-8%	-16	5%	.
O=C(CN(CCc1c[nH]c2ccccc12)S(=O)(=O)c1ccccc1)N1CCCCCC1	.	.	-1%	.	.	.
COc1ccc(CNC(=O)c2cc3c(=O)n(Cc4cccs4)ccc3nc2C)cc1	.	.	14µM*	10	0%	.
N#Cc1nc(-c2cccs2)oc1N1CCN(c2ccccc2)CC1	-4%	i	28µM*	-4	9%	-3%
